Experimental data as given in PubChem BioAssay AID1345085 (National Center for Advancing Translational Sciences (NCATS), 2018).
Results filed as inconclusive are left out. Unmarked numbers belong to inactive results. The source made the active and inactive calls. Calls come from the whole dose curve; as a rule, active = well fitted cell-killing curve with a large enough effect; inconclusive = small, poorly fitted or top-dose-only effect, or effect the other way; inactive = no such curve, though single readings can be large or run the other way.

System: HeLa
Test: Confirmatory qHTS for gynecologic anti-cancer compounds from libraries of approved drugs and bioactive compounds; note: nearly all actives have a fitted effect of over 55% in size
Conditions: gynecologic cancer cell panel viability, ATPlite luminescence, 48 h; series mostly up to 57.6 µM; activity change, negative = viability loss: at the top concentration
In short: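 ATP-based luminescent viability (ATPlite) after 48 h drug treatment at 37 °C, 5% CO2, across 57.5 uM–0.977 nM in 1:3 steps. Cells seeded at 1,000 per well 16 h beforehand; IC50 values computed, HEK 293T as selectivity control.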
% is set by controls: 0 for no effect and ±100 for the full control effect; potency is the fitted concentration of half-maximal effect.

| SMILES | Potency | activity change, negative = viability loss |
| --- | --- | --- |
| CC[C@H](CC#N)OC(=O)N[C@@H](C)c1cccc(NC(=O)Nc2ccc(-c3cnco3)c(OC)c2)c1 | 8630 nM (active) |  |
| Cc1ccc2nc(N)[nH]c(=O)c2c1Sc1ccncc1 | 8630 nM (active) |  |
| CC(C)(C(=O)NCC(F)(F)C(F)(F)F)C(=O)NC1C(=O)Nc2ccccc2-c2ccccc21 (configuration not stated) | 6110 nM (active) |  |
| Nc1nccc(Oc2ccc(NC(=O)c3c[nH]cc(-c4ccc(F)cc4)c3=O)cc2F)c1Cl | 6850 nM (active) |  |
| COCCOc1ccc2c(c1)ncn2-c1ccc2cccc(N3CCC(N)CC3)c2n1 | 12200 nM (active) |  |
| Nc1ncnc2c1ncn2[C@@H]1O[C@H](CO)C[C@H]1O |  | 2.12% |
| CC(C)Oc1ccc(C(=O)NC(CNC(=O)CN(C)C)Cc2ccc(-c3cn4cccc(C(C)O)c4n3)cc2)cc1Cl (configuration not stated) | 153 nM (active) |  |
| O=C(CCCCCCNC(=O)c1cnc(N(c2ccccc2)c2ccccc2)nc1)NO | 7690 nM (active) |  |
| C=CC(=O)Nc1cccc(Oc2nc(Nc3ccc(N4CCN(C)CC4)cc3)ncc2Cl)c1 | 6850 nM (active) |  |
| COc1ccc(OC)c(-c2nnc3ccc(-c4ccc(OC)c(O[C@@H]5CCOC5)c4)nn23)c1 | 5440 nM (active) |  |
| CC(C)Oc1ccc2c(=O)c(-c3ccccc3)coc2c1 | 21700 nM (active) |  |
| CCCCN(CCCC)C(=O)CN1C[C@H](c2ccc3c(c2)OCO3)[C@@H](C(=O)O)[C@@H]1c1ccc(OC)cc1 |  | 11.9% |
| CC[C@]1(O)C[C@H]2CN(CCc3c([nH]c4ccccc34)[C@@](C(=O)OC)(c3cc4c(cc3OC)N(C=O)[C@H]3[C@@](O)(C(=O)OC)[C@H](OC(C)=O)[C@]5(CC)C=CCN6CC[C@]43[C@@H]65)C2)C1 | 273 nM (active) |  |
| COc1cc(N2CCC(N(C)C)CC2)ccc1Nc1ncc(Cl)c(Nc2ccccc2P(C)(C)=O)n1 | 1370 nM (active) |  |
| CN(C)C1CCN(C(=O)c2ccc(NC(=O)Nc3nc(N4CCOCC4)nc(N4CCOCC4)n3)cc2)CC1 | 769 nM (active) |  |
| NC(=O)c1cccc2cn(-c3ccc([C@@H]4CCCNC4)cc3)nc12 |  | -7.4% |
| COc1cccc2c1C(=O)c1c(O)c3c(c(O)c1C2=O)C[C@@](O)(C(=O)CO)C[C@@H]3O[C@H]1C[C@H](N)[C@H](O)[C@H](C)O1 | 6850 nM (active) |  |
| Cc1nc(N)sc1-c1ccnc(Nc2ccc(N3CCOCC3)cc2)n1 | 2170 nM (active) |  |
| COc1ccc(-c2nc3ccc(C4=NNC(=O)CC4C)cc3[nH]2)cc1 (configuration not stated) | 19300 nM (active) |  |

| SMILES | Potency | activity change, negative = viability loss |
| --- | --- | --- |
| CC1=C(CO)C(=O)O[C@@H]([C@@H](C)[C@H]2CC[C@H]3[C@@H]4C[C@H]5O[C@]56[C@@H](O)C=CC(=O)[C@]6(C)[C@H]4CC[C@]23C)C1 | 2110 nM (active) |  |
| CN(NC(=O)CC(=O)NN(C)C(=S)c1ccccc1)C(=S)c1ccccc1 | 122 nM (active) |  |
| Nc1ccc(C(=O)Nc2cccc(-c3nc(N4CCOCC4)c4oc5ncccc5c4n3)c2)cn1 | 7690 nM (active) |  |
| CNC(=O)c1ccccc1Nc1nc(Nc2ccc(N3CCOCC3)cc2OC)ncc1Cl | 769 nM (active) |  |
| Cc1cc(Nc2nc(N[C@@H](C)c3ncc(F)cn3)ncc2Cl)n[nH]1 | 968 nM (active) |  |
| CCC1C(=O)N(C)c2cnc(Nc3ccc(C(=O)NC4CCN(C)CC4)cc3OC)nc2N1C1CCCC1 (configuration not stated) | 4.9 nM (active) |  |
| CC[C@@]1(O)C(=O)OCc2c1cc1n(c2=O)Cc2cc3c(CN(C)C)c(O)ccc3nc2-1 | 8630 nM (active) |  |
| CCc1cccc(CC)c1NC(=O)N1Cc2[nH]nc(NC(=O)c3ccc(N4CCN(C)CC4)cc3)c2C1 | 1530 nM (active) |  |
| C=CC(=O)Nc1cc2c(Nc3ccc(F)c(Cl)c3)ncnc2cc1OCCCN1CCOCC1 | 27300 nM (active) |  |
| Cn1c(=O)c(-c2c(Cl)cccc2Cl)cc2cnc(Nc3cccc(C(=O)O)c3)nc21 | 2430 nM (active) |  |
| CN(C)CC/C=C1\c2ccccc2COc2ccccc21 |  | -17.2% |
| CCCCc1nc2cc(/C=C/C(=O)NO)ccc2n1CCN(CC)CC | 1720 nM (active) |  |
| Cc1[nH]c2ccccc2c1CCNCc1ccc(/C=C/C(=O)NO)cc1 | 432 nM (active) |  |
| CCCC(Nc1nc(-c2ccc(NC(=O)NCC)c(OC)c2)ncc1C)c1cccnc1 (configuration not stated) | 153 nM (active) |  |
| OCCNC1CCCc2c1[nH]c1ccc(-c3ccccc3)cc21 (configuration not stated) | 1930 nM (active) |  |
| OCc1ccc(-c2ccc(-c3ccc(CO)s3)o2)s1 |  | 0.688% [at 19.5 µM] |
| CCN1CCN(Cc2ccc(-c3cc4c(NC(C)c5ccccc5)ncnc4[nH]3)cc2)CC1 (configuration not stated) | 30600 nM (active) |  |
| Nc1nc(=S)c2[nH]cnc2[nH]1 | 2430 nM (active) |  |
